# Experimental data published in the supplement of paper PMC8387472.
# Where a name gives a salt, the structure may show the parent alone. ± gives the standard deviation of the averaged measurements.
# Test system: mESC LDLR-Dup GFP reporter (SpCas9 MH-deletion repair)
# Experiment: fraction of GFP+ cells relative to DMSO control (fold change); higher = more MH-deletion repair to in-frame LDLR (or more editing)
# Conditions: 2 µM; 7 days post-transfection
row,Structure (SMILES),fraction of GFP+ cells
1,C/C=C(\C)C(=O)N[C@@H](c1ccccc1)[C@@H](O)C(=O)O[C@H]1C[C@@]2(O)[C@@H](OC(=O)c3ccccc3)[C@@H]3[C@]4(OC(C)=O)CO[C@@H]4C[C@H](O)[C@@]3(C)C(=O)[C@H](OC(C)=O)C(=C1C)C2(C)C [Cephalomannine],1.54 ± 0.41
2,CCn1cc(C(=O)O)c(=O)c2cc3c(cc21)OCO3 [Oxolinic acid],0.941 ± 0.23
3,O=C(O)CCCc1ccc(N(CCCl)CCCl)cc1 [Chloroambucil],2.44 ± 0.046
4,COc1ccc2c(c1)/C(=C/c1cnc[nH]1)C(=O)N2,1.29 ± 0.051
5,CN1CCN(c2ccc([N+](=O)[O-])c3no[n+]([O-])c23)CC1,1.37 ± 0.088
6,O=P1(NCCCl)OCCCN1CCCl (stereo not given) [Ifosfamide],1.11 ± 0.34
7,Cn1c(CCCC(=O)O)nc2cc(N(CCCl)CCCl)ccc21 [Bendamustine HCl],1.26 ± 0.33
8,C/C(O)=C(\C#N)C(=O)Nc1cc(Br)ccc1Br,1.04 ± 0.32
9,COC[C@H]1OC(=O)c2coc3c2[C@@]1(C)C1=C(C3=O)[C@@H]2CCC(=O)[C@@]2(C)C[C@H]1OC(C)=O [Wortmannin],0.685 ± 0.098
10,Cc1cc(SCc2sc(-c3ccc(C(F)(F)F)c(F)c3)nc2C)ccc1OCC(=O)O,1.72 ± 0.64
11,CCN1CCN(C(=O)Cc2ccc(Nc3ncc(F)c(Nc4ccc(C(=O)Nc5ccccc5Cl)cc4)n3)cc2)CC1 [Aurora A Inhibitor I],0.548 ± 0.13
12,C[C@H]1CCC/C=C/[C@@H]2C[C@H](O)C[C@H]2[C@H](O)/C=C/C(=O)O1 [Brefeldin A],0.627 ± 0.22
13,NC(=O)c1cc(N2CC2)c([N+](=O)[O-])cc1[N+](=O)[O-],1.43 ± 0.66
14,COc1ccc2c(c1)[nH]c1c(C)nccc12 [harmine hydrochloride],1.1 ± 0.11
15,O=P1(N(CCCl)CCCl)NCCCO1 (stereo not given) [Cyclophosphamide Monohydrate],1.78 ± 0.27
